Pf Dd2 growth = inhibitors of Plasmodium falciparum Dd2 growth | P. falciparum Dd2 growth, SYBR Green, 72 h | Potency, µM (highest dose often 28.9 µM), for inactives: at the top dose activity, negative = inhibition, hits mostly inhibitors | 4.3% of 120,000 active; active = well fitted inhibition curve with a large enough effect;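 note: plate controls were DMSO vehicle for no effect and reference drug for full effect; nearly all actives have a fitted effect of over 65% in size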
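Readout: SYBR Green fluorescence, 485 nm excitation, 535 nm emission, after ~16 h lysis at 37C. Before that, Dd2-infected red cells (2.5% hematocrit) grew 72 h with compound, 29 uM top final concentration.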
Active calls of the source: *; i = inactive; ! = not confirmed by another sample; [ ] = dose if it differs, or a comment. Only a selection was taken, and hits are over-represented in it overall. Potency is the fitted concentration of half-maximal effect.

SMILES	Pf Dd2 growth
Cn1nccc1C(=O)N1CCC2(CC1)OC(=O)N(Cc1ccccc1C#N)C2(C)c1ccccc1 (configuration not stated)	10µM*
Cc1cccc(OCC2(CNC3CCN(C)CC3)C[C@@H](O)[C@@H](O)C2)n1 (some centres not stated)	25.1%[44.1 µM]
COc1ccc(Cl)cc1NC(=O)c1c(NCc2sccc2C)sc2c1CCCC2	12.6µM*
COc1ccccc1NC(=O)c1cc2c(C)nn(-c3ccccc3)c2s1	-26.8%
CN1CC2(CCN(C(=O)CCc3c[nH]c4ccccc34)CC2)CC1C(=O)N1CCOCC1 (configuration not stated)	-11.8%
CC(C)NC(=O)N1Cc2[nH]cnc2C[C@H]1C(=O)NCc1ccco1	13.3%[44.1 µM]
CN1C(=O)CC(C(=O)O)C12CCN(Cc1cn(C)nc1-c1ccccc1)CC2 (configuration not stated)	-6.7%
Cc1nc(C2CC(O)C2)cc(N(C)Cc2ccc3c(c2)OCO3)n1 (configuration not stated)	-2.5%
Cc1ccc(NC(=O)NCC2CCOCC2)c(C)c1	13.7%
COc1ccc(CN2CCC3(C2)C(=O)N(Cc2ccccc2)c2ccccc23)cc1 (configuration not stated)	i
COc1ccc(-c2nc3c(c(-c4ccccc4)n2)CN(C(=O)c2cccc(Cl)c2)CC3)cc1	i
C=CCO[C@@H]1CCN2C(=O)c3cc(-c4cccc(C(F)(F)F)c4)ccc3NC(=O)[C@H]12	-23.5%[44.1 µM]
CCOc1ccc(C(=O)N2CCC(Cc3nc(-c4ccc(OC)cc4)no3)CC2)cc1OCC	8.91µM*
CCOC(=O)N1CCN(Cc2nccn2CCOC)CC1	6.9%
CSc1ccc(/C=C/c2nc3ccccc3n2S(=O)(=O)c2ccc(F)c(C)c2)cc1	i
COc1ccc(-c2coc3c2c(C)cc2oc(=O)c(C)c(C)c23)cc1	-17.6%
Cc1ncoc1C(=O)N1CCCC1C(=O)Nc1cccc(-c2ccc(F)cc2)c1 (configuration not stated)	-11.8%
O=C(O)C[C@@H]1CCN(C(=O)c2ccnc(Cl)c2)C[C@@H]1CCN1C[C@@H]2C[C@H](C1)c1cccc(=O)n1C2	-1.7%
O=C1CC(c2c(Cl)cccc2Cl)c2c(ccc3ccccc23)N1 (configuration not stated)	i
Cc1sc2cc(C(=O)NC(C)(C)C)[nH]c2c1CN1CCCCC1	-8.7%
COc1ccccc1CN1CC(c2noc(-c3ccc(C)cc3C)n2)CC1=O (configuration not stated)	i
COc1cc2c(cc1OC1CCCC1)NC(=O)C21CCN(C(=O)C(C)C)CC1	i
COc1cc(Cl)c(C)cc1NC(=O)c1cn(C2CCCC2)c(=O)c2c1c1ccccc1n2C	-10.3%
CS(=O)(=O)N(C[C@H]1O[C@@H](CC(=O)NC2CC2)[C@H](O)[C@@H]1O)C[C@H]1O[C@@H](CC(=O)NC2CC2)[C@H](O)[C@@H]1O	15.9%
Cc1cccc(OCCCCn2c(C3CC(=O)N(c4ccccc4Cl)C3)nc3ccccc32)c1 (configuration not stated)	3.16µM*
SMILES	Pf Dd2 growth
Cc1ccc(Nc2c(-c3cccc(Cl)c3)nc3cccc(C)n23)cc1	i
Cc1ccc(C)c(C(=O)N2CCC(c3nc4c(nnn4Cc4ccccc4)c(=O)[nH]3)CC2)c1	11.2µM*
O=C(NC1CCCCC1)[C@@H]1Cc2nc[nH]c2CN1C(=O)C1CC1	51.7%[44.1 µM]
O=C(NC1CCCC1)c1ccc(OC2CCN(CCCC(F)(F)F)CC2)c(Cl)c1	1.41µM*
COCC1CN(Cc2cccnc2)CC12CCNCC2 (configuration not stated)	7.1%
Cc1ccc2nc([C@H]3CCN(Cc4cccs4)C3)[nH]c2c1	-17.4%[44.1 µM]
CNC(=O)c1cc(-c2ccccc2F)cc2c1OCCN2Cc1cccnc1	-22.4%[44.1 µM]
O=C(CN1C(=O)C(c2ccccc2)=NC12CCCC2)NCc1ccccc1Cl	28.7%
CN(C(=O)c1ccccc1)C1CCCc2ccccc21 (configuration not stated)	i
Cc1cc(Cl)ccc1S(=O)(=O)NCCn1c(C)cnc1C1CCC1	6.31µM*
O=C(Cc1cccnc1)N1CCCC(Cc2noc(-c3ccccc3)n2)C1 (configuration not stated)	i
COCCN1C(=O)c2cccn2CC1CNC(=O)CCC1CCCC1 (configuration not stated)	-44.1%
Cc1cc2c(n1-c1ccc(C(=O)NCCc3ccccc3)cc1)CCC(C)C2 (configuration not stated)	-20.9%
CN(Cc1cccnc1)c1ccc2ncc(Nc3ccc4c(c3)OCO4)n2n1	7.94µM*
CCc1ccc(OCC2c3cc(OC)c(OC)cc3CCN2C(=O)Cc2ccc(OC)c(OC)c2)cc1 (configuration not stated)	8.91µM*
COc1cccc(CN2Cc3nc(-c4cnn(Cc5ccccc5)c4)ccc3OCC2=O)c1	i
O=C1CC(c2ccccc2)N(C(=O)CNS(=O)(=O)c2cccc3cccnc23)CCCCCN1 (configuration not stated)	i
CC(C)N[C@@H]1CO[C@H](CNC(=O)c2ccccc2)[C@H]1O	-13.2%[44.1 µM]
CCCS(=O)(=O)N[C@@H]1CN(C)C[C@H]1CN(C)C	15.8%
O=C(CN1C(=O)NC(c2ccccc2Cl)C2=C1COC2=O)Nc1ccccc1 (configuration not stated)	i
CNC(=O)[C@@H]1C[C@@H](N)CN1C(=O)c1cnn(-c2ccccc2OC)c1	11.1%
COC(=O)[C@@H](C)NC(=O)[C@H]1CN(C(C)=O)CCN1S(C)(=O)=O	6.9%[44.1 µM]
CCCC(O)c1nc2ccccc2n1CCCOc1ccc(Cl)cc1 (configuration not stated)	5.01µM*
C=CCN(C)C(=O)[C@H]1CN2CCC1C[C@@H]2Cn1cc(CNC)nn1 (some centres not stated)	23.7%[44.1 µM]
CN(Cc1ccccc1)C(=O)[C@H]1O[C@H](CCN2CCOCC2)CC[C@@H]1O	-11.5%[44.1 µM]
SMILES	Pf Dd2 growth
CC(c1ccccc1-n1cccn1)n1cc(-c2nccn2C)nn1 (configuration not stated)	-14.7%
Cc1noc(C)c1S(=O)(=O)N1CCC(C(=O)Nc2ccc(Br)cc2)CC1	-12.2%
CC1(C)[C@H]2CC[C@@H](CNC(=O)c3ccc(C(F)(F)F)cc3)[C@@H]1C2	10µM*
CC(=O)Nc1cccc(C(=O)NCCn2ccn3nc(-c4ccc(F)cc4)cc3c2=O)c1	-1.2%
Cc1cc(C)cc(-c2ccc(CN3CCCC(c4nc5ccc(F)cc5c(=O)[nH]4)C3)cc2)c1 (configuration not stated)	10µM*!
COc1ccc(C(=O)NC2CCN(c3cc(-c4ccc(Cl)cc4)[nH]n3)C2)c(OC)c1 (configuration not stated)	5.01µM*
CCOc1ccc(N2CC(c3nc4ccccc4n3CCOc3ccc(CC)cc3)CC2=O)cc1 (configuration not stated)	-26.6%
Cc1cc(C)cc(-n2c(SCC(=O)Nc3nnc(C)s3)nc3c([nH]c4ccccc43)c2=O)c1	7.5%
COc1ccc(NC(=O)Nc2ccc(C)n(CC(=O)Nc3cccc(C)c3)c2=O)cc1	-16.4%
CCN1c2cc(C(=O)Nc3cccc(OC(F)(F)F)c3)ccc2C(=O)N2CCCCC21 (configuration not stated)	4.47µM*
O=C(C1CCCC1)N1CC2(CCN(Cc3cccnc3)CC2)Cc2ccccc21	10µM*
